For eight molecules, growth results are on record in PubChem BioAssay (NCI).

Some test systems named below: HCT-15 colon; HT29 colon; SNB-75 CNS; SNB-19 CNS; U251 CNS; PC-3 prostate; SK-MEL-5 melanoma; UACC-62 melanoma; LOX IMVI melanoma; SK-MEL-28 melanoma; SK-MEL-2 melanoma; EKVX NSCLC; SN12C renal; UO-31 renal; TK-10 renal; ACHN renal; CAKI-1 renal; A498 renal; CCRF-CEM leukemia; MOLT-4 leukemia.
Common to all, as to assay: NCI-60 one-dose screen, 48 h (100 = growth as untreated, 0 = no growth, -100 = all killed)
Holding throughout (settings): 10 µM unless noted

Structures are written as SMILES. This is part of a sample that, as a whole, favours compounds with a hit. Of some 83,000 tested, about 20% had one in any assay.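 For each line, cells grew in 96-well plates with the test compound present at a single concentration for 48 hours.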 Values without a mark were called inactive. The source made the active and inactive calls. How the source made its calls: active means growth percent below 10; inactive means the rest.

Regarding `Fc1ccc(CNc2c3ccccc3nc3ccccc23)cc1`, the growth was 17.6% in the assay on HCT-15 colon; 16.1% in the assay with HT29 colon; 42.1% in the assay with SNB-75 CNS; 32.4% in the assay on SNB-19 CNS; 25.9% in the assay with U251 CNS; 26.9% with PC-3 prostate. Besides, the growth in the assay with SK-MEL-5 melanoma is 42.5%; in the assay with UACC-62 melanoma, 50.2%; with LOX IMVI melanoma, 9.43% (active); with SK-MEL-28 melanoma, 68.2%; in the assay with SK-MEL-2 melanoma it was 43.8%; in the assay with EKVX NSCLC it was 35.6%. For the same molecule, the growth in the assay on SN12C renal was 25.7%; with UO-31 renal, 13.5%; in the assay on TK-10 renal, 30.2%; in the assay with ACHN renal it was 12.5%; in the assay with CAKI-1 renal it was 25.5%; in the assay on A498 renal it was -1.77% (active). Further, the results for the growth in the assay with CCRF-CEM leukemia and with MOLT-4 leukemia were 26% and 8.68% (active), respectively.

Consider `COc1cc(C(=O)c2c(-c3ccccc3)oc3c(OC)cccc23)cc(OC)c1O`, for which the growth in the assay on HCT-15 colon is 13.5%; in the assay on HT29 colon, 6.79% (active); with SNB-75 CNS, 22.2%; with SNB-19 CNS, 25.8%; in the assay on U251 CNS, 18.8%; in the assay on PC-3 prostate, 23.5%. For the same molecule, the growth in the assay on SK-MEL-5 melanoma is 19.7%; in the assay with UACC-62 melanoma, 39.3%; in the assay on LOX IMVI melanoma, 16.1%; in the assay on SK-MEL-28 melanoma, 62.7%; in the assay with SK-MEL-2 melanoma, 62%; with EKVX NSCLC, 44.9%. In addition, the growth is 27.1% in the assay with SN12C renal; 46.2% in the assay on UO-31 renal; 64.6% in the assay on TK-10 renal; 28.1% with ACHN renal; 33.1% in the assay with CAKI-1 renal; -26.1% (active) in the assay on A498 renal. Besides, the growth in the assay with CCRF-CEM leukemia was 13.8%; with MOLT-4 leukemia, 18.7%.

`Cc1cccc(NC(=O)CSc2nc3ccc([N+](=O)[O-])cc3[nH]2)c1`: the growth in the assay on HCT-15 colon was 75.1%; in the assay on HT29 colon it was 90.4%; in the assay on SNB-75 CNS, 70%; with SNB-19 CNS, 80.3%; in the assay on U251 CNS, 74.5%; with PC-3 prostate, 75.1%. The growth in the assay with SK-MEL-5 melanoma is 52%; in the assay on UACC-62 melanoma, 42.6%; in the assay with LOX IMVI melanoma, 81.4%; with SK-MEL-28 melanoma it was 80.7%; in the assay with SK-MEL-2 melanoma, 98.5%; in the assay on EKVX NSCLC it was 70.9%. In addition, the growth in the assay on SN12C renal is 80.7%; in the assay on UO-31 renal, 54.2%; with TK-10 renal, 97.3%; in the assay with ACHN renal, 82.5%; in the assay on CAKI-1 renal, 61.4%; in the assay with A498 renal, 63.5%. Also, the growth in the assay with CCRF-CEM leukemia was 78.4%; with MOLT-4 leukemia, 77.2%.

As for `CC1(C)CC[C@]2(C(=O)N3CCOCC3)CC[C@]3(C)C(=CC[C@@H]4[C@@]5(C)C/C(=C/c6ccncc6)C(=O)C(C)(C)[C@@H]5CC[C@]43C)[C@@H]2C1`, the growth in the assay on HCT-15 colon is 7.19% (active); in the assay with HT29 colon it was 5.31% (active); in the assay on SNB-75 CNS, 43%; with SNB-19 CNS it was 47.5%; with U251 CNS it was 18.4%; in the assay on PC-3 prostate, 10.9%. Besides, the growth is -63.5% (active) in the assay with SK-MEL-5 melanoma; 2.88% (active) with UACC-62 melanoma; -84% (active) with LOX IMVI melanoma; -14.4% (active) in the assay on SK-MEL-28 melanoma; -6.74% (active) with SK-MEL-2 melanoma; 14.5% with EKVX NSCLC. In addition, the growth was 18% in the assay on SN12C renal; 11% with UO-31 renal; 35.9% with TK-10 renal; 15.6% in the assay on ACHN renal; 16.7% in the assay on CAKI-1 renal; -20.3% (active) with A498 renal. In addition, the growth was -6.27% (active) in the assay with CCRF-CEM leukemia and -16.9% (active) in the assay with MOLT-4 leukemia.

As for `CCN=C1C=CC(=C(c2ccc(N(C)C)cc2)c2ccc(N(C)C)cc2)c2ccccc21`, the growth in the assay with HCT-15 colon is -7.99% (active); in the assay with HT29 colon it was -18.7% (active); in the assay on SNB-75 CNS, -17.3% (active); in the assay on SNB-19 CNS, 14.8%; in the assay on U251 CNS it was -3.23% (active); in the assay on PC-3 prostate it was -4.82% (active). The growth in the assay with SK-MEL-5 melanoma is -95.5% (active); in the assay with UACC-62 melanoma, -38% (active); in the assay on LOX IMVI melanoma it was -10.8% (active); with SK-MEL-28 melanoma, -18.5% (active); in the assay with SK-MEL-2 melanoma it was -39.5% (active); in the assay on EKVX NSCLC, -6.63% (active). Besides, the growth was -22.2% (active) with SN12C renal; -42.9% (active) in the assay on UO-31 renal; -3.47% (active) in the assay with TK-10 renal; -9.84% (active) in the assay on ACHN renal; 0.419% (active) in the assay with CAKI-1 renal; 13.3% in the assay on A498 renal. The growth with CCRF-CEM leukemia was 9.37% (active); in the assay on MOLT-4 leukemia it was 9.89% (active).

Consider `Clc1nn2c(Cn3cnc4c(NCc5ccccc5)ncnc43)nnc2c2ccccc12`, for which the growth in the assay on HCT-15 colon was 25.8%; in the assay with HT29 colon it was 56.4%; in the assay on SNB-75 CNS, 37.1%; in the assay on SNB-19 CNS, 61.9%; with U251 CNS, 34.5%; with PC-3 prostate it was 42%. Further, the growth with SK-MEL-5 melanoma was 58.6%; in the assay with UACC-62 melanoma, 22.4%; with LOX IMVI melanoma, 31.3%; in the assay with SK-MEL-28 melanoma it was 46%; in the assay on SK-MEL-2 melanoma, -5.44% (active); with EKVX NSCLC, 52%. The growth is 32% with SN12C renal; 21.7% in the assay with UO-31 renal; 40.5% in the assay with TK-10 renal; 16.8% in the assay on ACHN renal; 3.56% (active) in the assay on CAKI-1 renal; 22.5% in the assay with A498 renal. Moreover, the growth in the assay with CCRF-CEM leukemia was 39%; in the assay with MOLT-4 leukemia, 26.5%.

Consider `Cc1ccc(-c2cc(C(=O)N3N=C(c4ccc(N)cc4)CC3c3ccc(Cl)cc3)c3ccccc3n2)cc1` (stereo not given), for which the growth with HCT-15 colon is 30.2%; in the assay on HT29 colon, -1.84% (active); with SNB-75 CNS it was -4.36% (active); in the assay with SNB-19 CNS, 42.1%; in the assay with U251 CNS, 22.5%; in the assay with PC-3 prostate it was 15.4%. For the same molecule, the growth in the assay on SK-MEL-5 melanoma was 12.4%; in the assay with UACC-62 melanoma, 39.2%; with LOX IMVI melanoma, 37.2%; with SK-MEL-28 melanoma, 72.6%; in the assay on SK-MEL-2 melanoma, 2.76% (active); in the assay on EKVX NSCLC, 44.5%. Also, the growth in the assay with SN12C renal was 48.8%; with UO-31 renal it was 42.9%; with TK-10 renal it was 24.5%; with ACHN renal, 51.7%; in the assay with CAKI-1 renal, 24%; in the assay with A498 renal, 0.316% (active). Further, the growth in the assay with CCRF-CEM leukemia was 12.8%; in the assay with MOLT-4 leukemia, 25.2%.

Take `CCCCCCCCn1ccc2cc(NC(=O)Cn3cc(CN4CCC(C)CC4)nn3)ccc21`: the growth in the assay on HCT-15 colon is -32.2% (active); in the assay on HT29 colon, -66.9% (active); in the assay on SNB-75 CNS, 79.1%; with SNB-19 CNS, -34.8% (active); with U251 CNS, -57.6% (active); in the assay on PC-3 prostate it was 43%. In addition, the growth in the assay with SK-MEL-5 melanoma was -23% (active); in the assay on UACC-62 melanoma, -77.8% (active); in the assay with LOX IMVI melanoma it was -85.3% (active); in the assay with SK-MEL-28 melanoma it was -86.9% (active); in the assay with SK-MEL-2 melanoma it was 50.3%; in the assay with EKVX NSCLC it was 79%. Moreover, the growth in the assay on SN12C renal was 33.5%; in the assay on UO-31 renal, -87.7% (active); with TK-10 renal, 80.7%; with ACHN renal, 55.1%; with CAKI-1 renal it was 11.3%; with A498 renal, 87.6%. Moreover, the growth in the assay on CCRF-CEM leukemia is -12% (active); in the assay on MOLT-4 leukemia, 3.1% (active).
